Test results: ChEMBL document CHEMBL3988442, “University of Dundee, Small-Polar-MMV Screening Library” (2021)
The campaign covered roughly 48,000 compounds. About 13,000 (27%) showed an effect of 50% or more. This is one part of the list.

Tested on: Wolbachia pipientis
Assay: Anti-Wolbachia Cell-Based Screen
Assay type: functional
Set-up: scale not given: in the data most compounds retested in dose-response had high values
Conditions: 5 µM

Which “Percent Effect” value does the source give for `CCOCc1ncn2c1CN(S(=O)(=O)c1cccs1)CCC2` here?
Its value is -7.324%.

Which “Percent Effect” value does the source give for `Cc1nc(C2CCCN(C(=O)c3sccc3C3CC3)C2)no1` (configuration not stated) here?
The value was -10.65%.

With `CC(C)NC(=O)[C@]12COC[C@H]1CN(Cc1cnn(C)c1)C2` as the molecule, how does the “Percent Effect” value read?
Its value is 82.27%.

How did the “Percent Effect” value turn out when `CN(CC1(O)CCCN(Cc2cccc(F)c2F)C1=O)C1CCCCC1` (configuration not stated) was run?
Its value is 6.301%.

For `CC(C)N1CCC(NC(=O)NCCC(=O)NCc2ccccc2)C1` (configuration not stated), which “Percent Effect” value is on record?
The value was -0.958%.

`Cc1ccc(N2CCCC(N(C)Cc3noc(C4CC4)n3)C2)nn1` (configuration not stated) was tested. Which “Percent Effect” value did it give?
The value was -34.27%.

Which “Percent Effect” value does the source give for `COC1CCN(C(=O)Cn2ccc3ccccc32)CC1` here?
Its value is 0.3613%.

`CCc1cc(CNC(=O)NCC(c2ccco2)N2CCCC2)[nH]n1` (configuration not stated) was tested. Which “Percent Effect” value did it give?
Its value is -1.193%.

Which “Percent Effect” value does the source give for `CN(CCCOc1ccccc1)S(=O)(=O)N1CCOCC1` here?
Its value is 2.231%.

How did the “Percent Effect” value turn out when `Cc1c[nH]c(CN2CCCCC2CCc2cccc(O)c2)c(C)c1=O` (configuration not stated) was run?
Its value is 11.94%.

How did the “Percent Effect” value turn out when `CCc1nc(C2CCCN2CCCS(=O)(=O)c2ccccc2)no1` (configuration not stated) was run?
Its value is 0.9329%.

`c1ccc2c(c1)CN(c1ncnc3sc4c(c13)CCNC4)CCO2` was tested. Which “Percent Effect” value did it give?
The value was -13.02%.

How did the “Percent Effect” value turn out when `CCN(C(C)=O)c1nc(CN2CCCC2Cn2cncn2)cs1` (configuration not stated) was run?
Its value is 93.1%.

With `O=C(C(O)c1ccccc1Cl)N1CCCN(Cc2cccnc2)CC1` (configuration not stated) as the molecule, how does the “Percent Effect” value read?
The value was -0.1768%.

How did the “Percent Effect” value turn out when `Cc1noc([C@@]23CCO[C@@H]2CCN(C(=O)c2ccsc2)C3)n1` was run?
The value was 10.18%.

For `COc1cccc(CCCn2cnnc2[S+](C)[O-])c1` (configuration not stated), which “Percent Effect” value is on record?
The value was 5.279%.

`COc1ccc(NC(C)=O)c(N2CCN(C(C)=O)CC2)n1` was tested. Which “Percent Effect” value did it give?
The value was 4.921%.

`O=C1NCC[C@]12CN(Cc1ccsc1)C[C@H]2c1ccccc1` was tested. Which “Percent Effect” value did it give?
The value was 6.958%.

`O=C1N(Cc2ccccn2)C[C@H]2CN(S(=O)(=O)c3ccccc3)CCN12` was tested. Which “Percent Effect” value did it give?
Its value is -3.737%.

For `N[C@H]1CC[C@@H](Nc2nccc(CCC(F)(F)F)n2)CC1`, which “Percent Effect” value is on record?
The value was 2.361%.

For `O=C(N[C@@H]1CN(c2ncccn2)C[C@@H]2CCCO[C@@H]21)c1ccnnc1.O=C(O)C(F)(F)F`, which “Percent Effect” value is on record?
The value was -7.292%.

`CC(NC(=O)N1CCC(CC(N)=O)CC1)c1csc2ccccc12` (configuration not stated) was tested. Which “Percent Effect” value did it give?
Its value is -9.558%.

How did the “Percent Effect” value turn out when `Cc1nnc(CNC(=O)[C@@H]2C[C@H](NC(=O)C(C)(C)C)CN2C)[nH]1` was run?
Its value is -6.748%.

`CC(C)=CCCC(C)CN1CCC(n2cc(C(=O)NCCO)nn2)CC1` (configuration not stated) was tested. Which “Percent Effect” value did it give?
The value was -5.673%.

`O=C(c1cc2cccc(F)c2[nH]1)N1C[C@@H](O)[C@H](N2CCCC2)C1` was tested. Which “Percent Effect” value did it give?
Its value is 132.3%.

Which “Percent Effect” value does the source give for `O=C(CO[C@@H]1CC[C@H]2[C@H]1OCCN2Cc1ccccn1)N1CCCC1.O=C(O)C(F)(F)F.O=C(O)C(F)(F)F` here?
The value was -4.207%.

With `CC(CCc1ccco1)NC(=O)Nc1cc(C(F)(F)F)c[nH]c1=O` (configuration not stated) as the molecule, how does the “Percent Effect” value read?
Its value is -5.295%.

For `Cc1nc(-c2ccc(S(=O)(=O)N3CCSC3)cc2)co1`, which “Percent Effect” value is on record?
Its value is -2.878%.

How did the “Percent Effect” value turn out when `Cc1noc([C@H]2C[C@H]3OCC[C@H]3N(S(=O)(=O)C3CC3)C2)n1` was run?
The value was 5.212%.

With `CC(C)Nc1nc(-c2ccccc2)nc2c1CCN(C(=O)C1CC1)CC2.O=C(O)C(F)(F)F` as the molecule, how does the “Percent Effect” value read?
The value was 99.02%.

How did the “Percent Effect” value turn out when `CC(C(=O)NCc1cccc(N2CCCC2=O)c1)S(C)(=O)=O` (configuration not stated) was run?
Its value is -9.157%.

For `CCC(C)N(Cc1sccc1C)C(=O)c1cc(N)ccn1` (configuration not stated), which “Percent Effect” value is on record?
The value was 107.3%.

With `O=C(Cn1cc(C2CC2)nn1)NC(c1ccc(Cl)cc1)C1CC1` (configuration not stated) as the molecule, how does the “Percent Effect” value read?
Its value is -3.06%.

Which “Percent Effect” value does the source give for `COc1ccc(OC)c(CNC2CCCN(c3cccnn3)C2)c1` (configuration not stated) here?
The value was -14.68%.

For `NC(=O)NCC1CCCCN1C(=O)c1cccc(Cl)c1` (configuration not stated), which “Percent Effect” value is on record?
Its value is 109.7%.

Which “Percent Effect” value does the source give for `CC1CN(C(=O)Nc2cc(C(F)(F)F)c[nH]c2=O)CC(C)(C)O1` (configuration not stated) here?
The value was 113.6%.

How did the “Percent Effect” value turn out when `c1csc(-c2nc(CN3CCOC(Cn4cccn4)C3)cs2)c1` (configuration not stated) was run?
The value was 96.48%.

With `Cc1ccc2nc(C3CCCN3Cc3scnc3C)[nH]c2c1` (configuration not stated) as the molecule, how does the “Percent Effect” value read?
The value was -7.773%.

With `CO[C@H]1CN(S(=O)(=O)c2ccccc2F)C[C@@]12CCCO2` as the molecule, how does the “Percent Effect” value read?
Its value is 166.4%.

With `OC1(CNCCSc2ccccn2)CCCNC1` (configuration not stated) as the molecule, how does the “Percent Effect” value read?
The value was -44.86%.

With `CC1CCCCN1c1nc2c(c(=O)[nH]1)CCN(Cc1ccccn1)C2` (configuration not stated) as the molecule, how does the “Percent Effect” value read?
The value was 67.76%.

Which “Percent Effect” value does the source give for `O=C(NCCN1CCOCC1)NCc1ncc(-c2ccccc2)o1` here?
Its value is 4.39%.

With `Cc1ccccc1CCC(=O)N1CCc2ncnc(NCCO)c2CC1` as the molecule, how does the “Percent Effect” value read?
Its value is -0.3127%.

How did the “Percent Effect” value turn out when `CSCCC(=O)N(C/C=C/c1ccccc1)CCO` was run?
Its value is -21.61%.

`CCNC(=O)N1CC[C@@H](CC(=O)O)[C@@H](CC2=NCCc3ccccc32)C1` was tested. Which “Percent Effect” value did it give?
Its value is 7.982%.

For `c1cc(C2CCN(c3cncnc3)CC2)ccn1`, which “Percent Effect” value is on record?
Its value is 107.5%.

Which “Percent Effect” value does the source give for `COc1cccc(C2CCN(c3ccc4cc[nH]c4n3)C2)c1OC` (configuration not stated) here?
The value was -24.45%.

Which “Percent Effect” value does the source give for `COCCN(Cc1ccoc1)C(=O)c1ccccc1OC` here?
Its value is 102.9%.

With `CC(C)c1ccc(CN2CCN(C(=O)c3cc(C4CC4)[nH]n3)CC2)cc1` as the molecule, how does the “Percent Effect” value read?
Its value is 100.6%.

How did the “Percent Effect” value turn out when `COc1ccccc1[S+]([O-])CC(=O)NCc1cc(F)cc(F)c1` (configuration not stated) was run?
Its value is -8.178%.

How did the “Percent Effect” value turn out when `COc1ccc(CN2CCCn3cnc(COCC4CC4)c3C2)cc1.O=C(O)C(F)(F)F` was run?
The value was -1.756%.

Which “Percent Effect” value does the source give for `N#Cc1cccc(N2CC3(CCN(C(=O)c4cccnc4)C3)CC2=O)c1.O=C(O)C(F)(F)F` (configuration not stated) here?
The value was 6.163%.

How did the “Percent Effect” value turn out when `Cc1ccc(OCC(=O)N(C)Cc2ccc(F)cc2)cn1` was run?
The value was -1.613%.

`CC1CN(CC(=O)Nc2nncs2)CCN1Cc1nccn1C` (configuration not stated) was tested. Which “Percent Effect” value did it give?
The value was -11.48%.

Which “Percent Effect” value does the source give for `Cl.Cl.O[C@@H]1C[C@@](CNCC2CCCC2)(COc2cccnc2)C[C@@H]1O` here?
The value was -14.64%.

`Fc1ccc(CN2CCC(c3noc(-c4cnccn4)n3)CC2)cc1F` was tested. Which “Percent Effect” value did it give?
Its value is 155.5%.

How did the “Percent Effect” value turn out when `Cc1nc[nH]c1CN1C[C@@H]2CC[C@H](C1)N(C(=O)CCNS(C)(=O)=O)C2` was run?
The value was -6.405%.

With `CC(C)n1cc(CN2CCCN(C(=O)CC3CCCCC3)CC2)cn1` as the molecule, how does the “Percent Effect” value read?
Its value is 102.4%.

Which “Percent Effect” value does the source give for `Cc1c(C(C)NC2CSCCSC2)cnn1-c1ccc(F)cc1F` (configuration not stated) here?
Its value is -0.1798%.

Which “Percent Effect” value does the source give for `COc1cccc(OCC(=O)N2CCC3(CC2)[C@H](O)C[C@@H]3OC)c1` here?
The value was 6.956%.

With `Cc1cccc(NC(=O)Cn2ncc(SCC(N)=O)c(Cl)c2=O)c1C` as the molecule, how does the “Percent Effect” value read?
The value was -8.805%.

With `O=C(NCCC1=CCCCC1)C1CCN(c2ccc3nncn3n2)CC1` as the molecule, how does the “Percent Effect” value read?
The value was 0.9872%.

`Cc1noc(C)c1CSCc1nc(N)c2ccccc2n1` was tested. Which “Percent Effect” value did it give?
Its value is -9.423%.

`CNC(=O)c1cccc(CCNc2ccc(C#N)cn2)c1` was tested. Which “Percent Effect” value did it give?
Its value is -20.96%.

Which “Percent Effect” value does the source give for `CCS(=O)(=O)N1CCc2c(cccc2NCc2nc(C)c(C)o2)C1` here?
Its value is 13.37%.

With `COCCn1ccc(NC(=O)Nc2ccccc2)n1` as the molecule, how does the “Percent Effect” value read?
Its value is 3.766%.

For `Cc1nonc1CN1CC[C@@](O)(C2CCC2)[C@H](C)C1`, which “Percent Effect” value is on record?
The value was 2.704%.
